This is one part of a sample in which hits are shown more often than they occur.
HT1080 IDH1KD tx = HT-1080 IDH1 knockdown cell toxicity (counter line). HT-1080 IDH1 knockdown viability, ATP luminescence, 48 h. Potency, µM (series often up to 46.1 µM), without a hit: at the highest dose activity, negative = toxicity, usual class: cytotoxic. 360,000 tested, 2% active;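 further: potency means the concentration at half of the fitted maximal effect; 0% = DMSO wells and -100% = cell-free medium wells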
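After a 2 h attachment period, IDH1KD HT-1080 cells took pin-transferred compound for 48 h at 37 °C; ATP-based luminescence after 10 min room-temperature reagent incubation reported viability.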
HT1080-NT tox = kills 2HG-producing HT-1080-NT fibrosarcoma cells; 360,000 tested, 1.6% active; Potency, µM (series often up to 46.1 µM), for the others: at the top dose activity, negative = less viability, actives largely listed as cytotoxic; HT-1080-NT fibrosarcoma viability, CellTiter-Glo ATP luminescence, 48 h;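 further: NT is the 2HG producing partner of a matched IDH1 knockdown line; potency means the concentration at half of the fitted maximal effect; 0% = DMSO-treated cells and -100% = media-only wells without cells; nearly all actives have a fitted effect of over 55% in size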
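Read-out is CellTiter-Glo luminescence after 10 minutes at room temperature, following 48 hours' compound treatment of HT-1080-NT cells (750 cells/well, RPMI, 5% FBS, 37 degrees C).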
TDP1 cell CPT = DT40-hTDP1 cell growth loss with CPT; chicken DT40 Tdp1-/-;hTDP1 cells + 20 nM CPT, ATP luminescence, 48 h; Potency, µM (highest dose often 46.2 µM), for the others: at the top dose activity change, negative = growth inhibition, most hits filed as inhibitors; 420,000 tested, 12% active; AID 686979; further: potency means the concentration at half of the fitted maximal effect; nearly all actives have a fitted effect of over 55% in size
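Chicken DT40 Tdp1-/- cells stably complemented with human TDP1 were seeded at 400 cells/well in medium containing 20 nM camptothecin, exposed to pin-transferred compounds, and grown at 37 °C for at least 48 hr. Viability was read as ATP luminescence.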
DT40 TDP1 no CPT = qHTS for Inhibitors of human tyrosyl-DNA phosphodiesterase 1 (TDP1): qHTS in cells in absence of CPT; DT40 Tdp1-/- hTDP1 cells, no CPT, ATP luminescence, 48 h; Potency, µM (highest dose often 46.2 µM), without a hit: top-dose activity change, negative = growth inhibition, usual class: inhibitors; 420,000 tested, 15% active; further: potency means the concentration at half of the fitted maximal effect; nearly all actives have a fitted effect of over 55% in size
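Chicken DT40 Tdp1-/- cells stably complemented with human TDP1 were seeded at 400 cells/well with DMSO in place of 20 nM camptothecin. After compound pinning, cells grew at least 48 hr at 37 °C; viability read by CellTiter-Glo luminescence.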
IL1B secr inh = inhibitors of inflammasome signaling (IL-1 beta secretion); activity change, % at 57.5 µM; THP-1 LPS/ATP IL-1B secretion, AlphaLISA, 16 h; hits give low values; 360,000 tested, 4.7% active; in the data active means activity change below about -50%; inconclusive means mostly about -30% to -49%
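THP-1 cells pretreated 1 hr with compounds (up to 57.5 uM final), then stimulated with LPS (250 ng/mL final) plus ATP (1.25 mM final); secreted IL-1B measured by AlphaLISA after 16 hr, decreased signal indicating inhibition.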
12-LOX inh = inhibitors of human 12S-lipoxygenase ALOX12; purified 12hLO, xylenol orange hydroperoxide absorbance; Potency, µM (titrated, usually from 108 µM), for inactives: at the top dose activity change, negative = inhibition, hits mostly inhibitors; 580,000 tested, 1.1% active; P18054; further: potency means the concentration at half of the fitted maximal effect
Target sequence (P18054 whole entry, looked up): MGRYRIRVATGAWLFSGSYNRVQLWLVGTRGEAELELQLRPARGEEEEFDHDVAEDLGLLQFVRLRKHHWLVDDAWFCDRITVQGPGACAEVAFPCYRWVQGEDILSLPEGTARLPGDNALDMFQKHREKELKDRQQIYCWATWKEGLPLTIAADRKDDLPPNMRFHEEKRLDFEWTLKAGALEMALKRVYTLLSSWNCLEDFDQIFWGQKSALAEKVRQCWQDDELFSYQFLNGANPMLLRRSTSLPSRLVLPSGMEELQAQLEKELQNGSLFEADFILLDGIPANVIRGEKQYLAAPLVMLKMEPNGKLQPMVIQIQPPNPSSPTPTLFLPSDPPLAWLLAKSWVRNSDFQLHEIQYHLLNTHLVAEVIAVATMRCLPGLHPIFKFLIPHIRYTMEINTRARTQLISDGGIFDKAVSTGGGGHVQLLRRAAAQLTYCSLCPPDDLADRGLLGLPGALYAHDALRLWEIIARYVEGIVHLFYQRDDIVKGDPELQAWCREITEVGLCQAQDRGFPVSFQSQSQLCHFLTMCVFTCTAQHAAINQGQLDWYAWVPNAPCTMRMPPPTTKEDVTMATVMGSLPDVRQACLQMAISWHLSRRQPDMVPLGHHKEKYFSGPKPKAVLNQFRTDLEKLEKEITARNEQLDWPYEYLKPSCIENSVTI
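Purified human 12hLO (150 nM final) in 25 mM Hepes, 0.01% Triton X-100, pH 7.0 was preincubated 15 min at room temperature with compound. Then 40 uM arachidonic acid was added, 30 min. Hydroperoxide was read by Fe-XO absorbance ratio 573/405 nm.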
* hit, by the source's call; [ ] = another dose, or the depositor's remark. Unless noted, the call rests on the fitted dose curve; in most records, active means well fitted curve in the direction sought with a large enough effect; inconclusive means small, poorly fitted or top-dose-only effect, or another doubt; inactive means no such curve, though single readings can be large; an effect the other way counts as inactive or inconclusive. Unless noted, on the % scale 0 is the no-effect control and ±100 the full control effect.

`Cc1ccc(CN(Cc2ccco2)C(=O)c2ccc(Cl)cc2)o1` gave TDP1 cell CPT -27.4%, DT40 TDP1 no CPT inconclusive and 12-LOX inh -26.3%.
Screening COc1cc(Cl)c(NC(=O)CCOc2cc(C)ccc2C)cc1OC returned 12-LOX inh -2.9%.
`CCC1=C(C(=O)OC)C(c2cccc(F)c2)N2C(CC(=O)NCCc3cccs3)=CSC2=N1` (stereo not given) gave 12-LOX inh 27.9%.
COc1ccc(CC(=O)Nc2cccc(/C(C)=N/NC(=O)C3(C)CC3(Br)Br)c2)cc1 (stereo not given) was read as HT1080 IDH1KD tx -14.9%, HT1080-NT tox 4.5%, TDP1 cell CPT 16.4µM*, DT40 TDP1 no CPT inconclusive, IL1B secr inh 25.7 and 12-LOX inh 4.5%.
`COc1ccc(C)c2sc(=NC(=O)c3ccc(C(C)=O)cc3)n(C)c12` gave HT1080 IDH1KD tx 2.1%, HT1080-NT tox -7.4%, TDP1 cell CPT 14.6µM*, DT40 TDP1 no CPT inconclusive, IL1B secr inh -11.0 and 12-LOX inh -0.8%.
Cc1cc(NC(=O)COc2ccc(F)cc2F)n(C)n1 was read as 12-LOX inh 2.4%.
`C=CC[C@H](CC(=O)N(CCO)Cc1ccccc1)C(=O)N[C@H](COC(=O)[C@@H](CC=C)CC(=O)OC(C)(C)C)Cc1ccccc1` gave HT1080 IDH1KD tx inconclusive, HT1080-NT tox inconclusive, TDP1 cell CPT 14.6µM*, DT40 TDP1 no CPT 13µM*, IL1B secr inh -79.9* and 12-LOX inh -0.5%.
COc1ccccc1N1CCN(C(=O)c2ccc(CS(=O)c3ccccc3C)o2)CC1 (stereo not given) was read as TDP1 cell CPT 11.6µM*, DT40 TDP1 no CPT 13µM* and 12-LOX inh -17.1%.
`O=[N+]([O-])c1ccc(O)c(C2CCCCC2)c1` gave HT1080 IDH1KD tx 16.4µM*, HT1080-NT tox 14.6µM*, TDP1 cell CPT inconclusive, DT40 TDP1 no CPT inconclusive, IL1B secr inh inconclusive and 12-LOX inh inconclusive.
`CC1=C(C(=O)Nc2ccc(C)cc2C)C(c2ccccc2)n2ncc(C(=O)Nc3ccccc3)c2N1` (stereo not given) gave TDP1 cell CPT inconclusive, DT40 TDP1 no CPT inconclusive and 12-LOX inh -1.4%.
`CCC(CO)Oc1cc(NCc2ccccc2C(F)(F)F)c2ncn(C(C)C)c2c1` (stereo not given) gave HT1080 IDH1KD tx -4.2%, HT1080-NT tox -17.8%, TDP1 cell CPT 23.1µM*, DT40 TDP1 no CPT 16.4µM*, IL1B secr inh 81.5 and 12-LOX inh inconclusive.
For Cc1cc(C)c2nc(N3CCC(C(=O)NCC4CCCO4)CC3)sc2c1 (stereo not given) the results were HT1080 IDH1KD tx -4.0%, HT1080-NT tox 16.0%, TDP1 cell CPT -6.6%, DT40 TDP1 no CPT -5.6%, IL1B secr inh 8.8 and 12-LOX inh -5.1%.
For Cc1csc(/C(=N\O)c2csc(C)n2)n1 the results were HT1080 IDH1KD tx 15.8µM*, HT1080-NT tox inconclusive, TDP1 cell CPT -24.0%, DT40 TDP1 no CPT inconclusive, IL1B secr inh 1.6 and 12-LOX inh 7.8%.
`COc1ccc(C2c3ccc4ccccc4c3Oc3ncn(CCO)c(=N)c32)cc1` (stereo not given) gave HT1080 IDH1KD tx 11.6µM*, HT1080-NT tox inconclusive, TDP1 cell CPT inconclusive, DT40 TDP1 no CPT 25.9µM* and IL1B secr inh -100.4*.
`Cc1cc(C)c(NC(=O)CN(C)C(=O)c2cc3ccccc3oc2=O)c(C)c1` gave 12-LOX inh 19.6%.
For COc1ccc(C(=O)N(C)C2CCCc3ccccc32)cc1 (stereo not given) the results were 12-LOX inh 16.4%[176 µM].
Cc1cc(-c2ccc(N3CCOCC3)cc2)nc2ccccc12 was read as HT1080 IDH1KD tx 6.5%, HT1080-NT tox 3.5%, TDP1 cell CPT 20.6µM*, DT40 TDP1 no CPT 23.1µM*, IL1B secr inh -13.2 and 12-LOX inh inconclusive.
CCCCNC(=S)NNC(=O)c1csc2ccccc12 was read as HT1080 IDH1KD tx 1.8%, HT1080-NT tox inconclusive, TDP1 cell CPT inconclusive, DT40 TDP1 no CPT 25.9µM*, IL1B secr inh -27.6 and 12-LOX inh 1.6%.
`CCCNc1ncnc2onc(-c3ccccc3C)c12` gave 12-LOX inh 8.4%.
CC(C)(C)c1cc2cc(C#N)ccc2[nH]1 was read as 12-LOX inh -61.2%.
`Cc1c(C(=O)N(C)C)sc2c1c(=O)n(-c1ccc(Cl)c(Cl)c1)c(=O)n2CC(=O)N1CCCCC1C` (stereo not given) gave TDP1 cell CPT 7.2%, DT40 TDP1 no CPT 6.4% and 12-LOX inh -20.7%.
For O=C(c1cnccn1)N1C[C@@H]2OCC(=O)N(c3ccccc3)[C@@H]2C1 the results were 12-LOX inh -9.4%[176 µM].
For Cc1cccc(OCC(=O)N(Cc2ccc(N(C)C)cc2)C2CCS(=O)(=O)C2)c1 (stereo not given) the results were HT1080 IDH1KD tx 1.9%, HT1080-NT tox 0.0%, TDP1 cell CPT -12.8%, DT40 TDP1 no CPT -17.0%, IL1B secr inh -50.1* and 12-LOX inh 1.9%.
Screening Cc1cc(C)n(-c2nc(NCC(C)O)c3c4c(sc3n2)CCCC4)n1 (stereo not given) returned HT1080 IDH1KD tx -7.5%, HT1080-NT tox -8.4%, TDP1 cell CPT inconclusive, DT40 TDP1 no CPT 18.4µM*, IL1B secr inh -17.2 and 12-LOX inh inconclusive.
`Cn1cnc(C(=O)N2CCC3(CC2)CC(N(Cc2ccccc2)C2CC2)CCO3)c1` (stereo not given) gave 12-LOX inh 26.9%.
`COc1cc(CN2CCN(C(c3ccccc3)c3ccccc3)CC2)cc(OC)c1OC` gave HT1080 IDH1KD tx inconclusive, HT1080-NT tox -24.9%, TDP1 cell CPT 8.2µM*, DT40 TDP1 no CPT 3.26µM*, IL1B secr inh 7.7 and 12-LOX inh inconclusive.
`Cc1ccc(S(=O)(=O)c2cn(Cc3cccc(F)c3)c3cc(N4CCCC4)c(F)cc3c2=O)cc1` gave TDP1 cell CPT 4.61µM*, DT40 TDP1 no CPT 5.17µM* and 12-LOX inh -6.1%.
Cc1cnc(C2OCCO2)c2cccc(N)c12 was read as HT1080 IDH1KD tx 6.3%, HT1080-NT tox -7.7%, TDP1 cell CPT inconclusive, DT40 TDP1 no CPT 8.2µM*, IL1B secr inh -11.7 and 12-LOX inh -8.8%.
For O=Cc1cc(Cl)ccc1OCCN1CCC(Cc2ccccc2)CC1 the results were HT1080 IDH1KD tx inconclusive, HT1080-NT tox 20.6µM*, TDP1 cell CPT inconclusive, DT40 TDP1 no CPT 16.4µM*, IL1B secr inh -92.9* and 12-LOX inh 2.24µM*.
